PMP22 txn prim – Cell-based coincidence reporter assay to measure PMP22 gene transcription in S16 Pmp22-F2sN cells - Primary screen. S16 Pmp22-F2sN Schwann cells, FLuc/NLuc coincidence luminescence, 24 h. Potency, µM (titrated, usually from 57.5 µM), usual class: inhibitors. 43,000 compounds, 2% hits. AID 1508649, 2021; active = clear falling dose curves in both reporters; inconclusive = both reporters move, but less clearly or upward; inactive = either reporter flat; the % is the NLuc reporter signal
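S16 Schwann cells carrying FLuc/NLuc coincidence reporter in the Pmp22 3' UTR treated with compound 24 h at 37C; FLuc then NLuc luminescence read sequentially by dual-luciferase reagents.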
S16 viability – Cell viability qHTS assay in S16 Pmp22-F2sN cells | S16 Pmp22-F2sN Schwann cells viability, CellTiter-Glo, 24 h | 43,000 compounds, 0.48% hits | Potency, µM (titrated, usually from 57.5 µM), usual class: cytotoxic; note: nearly all actives have a fitted effect of over 65% in size
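Viability was measured by CellTiter-Glo luminescence (15 min, room temperature). This followed 24 h at 37 °C of compound exposure (23 nL pin transfer) in S16 Pmp22-F2sN Schwann cells, 500-1,000 per well.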
p53null 39C kill – qHTS Screen for Compounds that Selectively Target Cancer Cells with p53 Mutations: Cytotoxicity of p53 Null Cells at the Nonpermissive Temperature; Potency, µM (top dose mostly 46.1 µM), actives largely listed as cytotoxic; H1299 p53-null (neo) cells, 39C, ATPlite viability, 24 h; 55,000 compounds, 0.97% hits; AID 904, 2007; note: nearly all actives have a fitted effect of over 50% in size
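Temperature-shift cytotoxicity format: compound titrations on p53-null or A138V-expressing H1299 cells held 24 hr at 39C, cell ATP then measured, AC50 from Hill model.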
mTORC1 inh – Acumen qHTS Assay for Inhibitors of the mTORC1 Signaling Pathway in MEF (Tsc2-/-, p53-/-) Cells: Sytravon. Tsc2-/- p53-/- MEF, phospho-rpS6 immunofluorescence/PI, 24 h. AID 493208, 2011. 44,000 compounds, 0.78% hits. Potency, µM (titrated, usually from 38.3 µM), actives largely listed as inhibitors; note: nearly all actives have a fitted effect of over 50% in size
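Read-out: phospho-S6 Alexa-488 intensity over PI intensity per well, scored as % active cells using thresholds from rapamycin (7.5 nM) and DMSO controls. Tsc2-/-, p53-/- MEFs exposed to compound for 24 h; PI cell count recorded as viability.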
OvCa metastasis – Primary qHTS assay for Inhibitors of ovarian cancer metastasis using an organotypic tumor microenvironment (TME) model | SKOV3ip1-GFP adhesion/invasion on 3D omental model, fluorescence | Potency, µM (titrated, usually from 45.8 µM), most hits filed as inhibitors | 46,000 compounds, 0.1% hits; note: nearly all actives have a fitted effect of over 65% in size
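Adhesion/invasion was scored as fixed GFP-labeled SKOV3ip1 cell counts (488/509 nm), normalized to DMSO and tomatine controls. Cancer cells in serum-free medium, with four compound doses (0.36-46 umol/L), sat 2 hr at RT then 16 hr at 37 C on a 48 hr fibroblast/mesothelial/ECM culture.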
p53null 32C kill – qHTS Screen for Compounds that Selectively Target Cancer Cells with p53 Mutations: Cytotoxicity of p53 Null Cells at the Permissive Temperature. H1299-neo p53 null cells, ATP luminescence, 24 h, 32C. Potency, µM (titrated, usually from 46.1 µM), hits mostly cytotoxic. 55,000 compounds, 0.62% hits. AID 903, 2007; note: nearly all actives have a fitted effect of over 55% in size
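ATP-content luminescence in p53-null H1299-neo cells after 24 h compound exposure (up to 46 uM) at 32C permissive temperature; 0% and 100% killing set by DMSO and 100 uM tamoxifen; Hill-equation AC50.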
Large screens that a line does not name were inactive. Compounds with a hit are over-represented: about 3.1% of the library has one in this group of screens. Unless noted, calls come from the whole dose curve; as a rule, active = well fitted curve in the direction sought with a large enough effect; inconclusive = small, poorly fitted or top-dose-only effect, or another doubt; inactive = no such curve, though single readings can be large; an effect the other way counts as inactive or inconclusive.

CCc1ccc(-c2cn3nc(CC)sc3n2)cc1	p53null 39C kill 10µM, mTORC1 inh inconclusive, p53null 32C kill 13µM
COc1ccc(Nc2c3c(nc4nncn24)CCC3)cc1Cl	PMP22 txn prim inconclusive
N#CC1(c2ccc(NC(=O)c3cccnc3NCc3ccncc3)cc2)CCCC1	none (no result: PMP22 txn prim, S16 viability, p53null 39C kill, mTORC1 inh, p53null 32C kill)
CCOc1ccc(CNC(=O)CSc2c3c(nc4ccc(Cl)cc24)CCCC3)cc1	PMP22 txn prim inconclusive
CCOC(=O)c1ccc(NS(=O)(=O)c2cc(Br)cc3c2N(C(C)=O)C(C)C3)cc1 (centres undefined)	PMP22 txn prim inconclusive
Cc1ccc(C(=O)Nc2nc3ccc(S(C)(=O)=O)cc3s2)o1	p53null 39C kill 10µM, p53null 32C kill 13µM (no result: PMP22 txn prim, S16 viability, mTORC1 inh, OvCa metastasis)
Cn1c(=O)oc2cc(S(=O)(=O)N3CCC(C(=O)N4CCN(c5ccc(Cl)cc5)CC4)CC3)ccc21	PMP22 txn prim 13µM, S16 viability inconclusive
Cc1nc(NC(=O)N2CCC[C@@H]2C(N)=O)sc1-c1ccnc(C(C)(C)C(F)(F)F)c1	none (no result: PMP22 txn prim, S16 viability, p53null 39C kill, mTORC1 inh, p53null 32C kill)
Cc1cc(-c2ccc(C)c(S(=O)(=O)N3CCN(c4cccc(C(F)(F)F)c4)CC3)c2)on1	none
COc1ccccc1Cn1cc(C(=O)c2ccc(Cl)cc2)c(=O)c2ccccc21	PMP22 txn prim inconclusive, S16 viability inconclusive, p53null 39C kill inconclusive, mTORC1 inh 3.3µM, OvCa metastasis inconclusive
CCc1ccc(-c2[nH]nc3nc(-c4cc(OC)ccc4OC)cc(C(=O)O)c23)cc1	p53null 39C kill 4µM, mTORC1 inh inconclusive, p53null 32C kill 10µM
COc1cc(N2CCC(C(N)=O)CC2)ccc1Nc1nc(N)c(Cl)c(Nc2ccccc2S(=O)(=O)C(C)C)n1	none (no result: PMP22 txn prim, S16 viability, p53null 39C kill, mTORC1 inh, p53null 32C kill)
COc1ccc(C(=O)Nc2cc(-c3nc4ccccc4s3)ccc2OC)cc1	PMP22 txn prim inconclusive, S16 viability inconclusive, mTORC1 inh 16µM, OvCa metastasis inconclusive
COc1ccc(-c2[nH]nc3nc(-c4cc(OC)c(OC)c(OC)c4)cc(C(=O)O)c23)cc1	mTORC1 inh 16µM
CCCc1nn2c(C)c(-c3ccccc3)nc2s1	PMP22 txn prim inconclusive, p53null 39C kill 10µM, p53null 32C kill 7.9µM
CNC(=O)c1cccc(-c2ccc3c(N4CCOC[C@H]4C)nc(N4CCOC[C@H]4C)nc3n2)c1	none (no result: PMP22 txn prim, S16 viability, p53null 39C kill, mTORC1 inh, p53null 32C kill)
COc1cccc2sc(NC(=O)c3ccc4c(c3)OCCO4)nc12	PMP22 txn prim inconclusive, p53null 39C kill 7.9µM, p53null 32C kill 7.9µM
COc1ccccc1CNC(=O)CCCn1c(=O)c2cccn2c2ccccc21	PMP22 txn prim inconclusive, mTORC1 inh 18µM
O=c1[nH]c(=O)n([C@H]2C[C@@H](O)[C@@H](CO)O2)cc1C=CBr	none (no result: PMP22 txn prim, S16 viability, p53null 39C kill, mTORC1 inh, p53null 32C kill)
Cc1ccccc1CNC(=O)CCCn1c(=O)c2cccn2c2ccccc21	PMP22 txn prim 16µM
CC(C)(C)c1ccc(C2=NC(C)(C)N(CC(=O)Nc3ccc(F)c(F)c3)C2=O)cc1	PMP22 txn prim inconclusive, p53null 39C kill 13µM
COc1ccc(-c2nnc(SCc3cc(=O)c4cc(C)cc(C)c4[nH]3)n2C)cc1	PMP22 txn prim 14µM, S16 viability inconclusive, mTORC1 inh inconclusive
COc1cc(C(=O)NC(c2ccc(Cl)cc2)c2cc(Cl)c3cccnc3c2O)cc(OC)c1OC (centres undefined)	PMP22 txn prim inconclusive, S16 viability 3.2µM, OvCa metastasis inconclusive, p53null 32C kill inconclusive
CN(C)c1ccc(Nc2nc(N)n(C(=O)c3c(F)cccc3F)n2)cc1	none (no result: PMP22 txn prim, S16 viability, p53null 39C kill, mTORC1 inh, p53null 32C kill)
CC(C)(C)c1ccc(C(=O)Nc2ccc(C(=O)OCc3cc(=O)n4ccsc4n3)cc2)cc1	PMP22 txn prim inconclusive, S16 viability inconclusive, p53null 39C kill 2µM, p53null 32C kill inconclusive
CCC(CO)Nc1ncnc2c1cnn2-c1ccc(C)cc1 (centres undefined)	PMP22 txn prim inconclusive, p53null 32C kill 16µM
Cc1ccc(NC(=O)CSc2ccc(-c3ccccn3)nn2)cc1F	mTORC1 inh 15µM
Cc1ccc(-n2nc3c(N4CCC(C(=O)NCCc5ccccc5)CC4)nnc(C)c3c2C)cc1	PMP22 txn prim inconclusive, S16 viability 28µM
Cc1[nH]nc2ccc(-c3cncc(OC[C@@H](N)Cc4ccccc4)c3)cc12	none (no result: PMP22 txn prim, S16 viability, p53null 39C kill, mTORC1 inh, p53null 32C kill)
O=C(CC1(O)C(=O)Nc2cc(Cl)cc(Cl)c21)c1ccccc1O (centres undefined)	none (no result: PMP22 txn prim, S16 viability, mTORC1 inh, OvCa metastasis)
Cc1ccc(OCC(=O)NCC2(N3CCN(C)CC3)CCCCC2)cc1C	PMP22 txn prim inconclusive, mTORC1 inh inconclusive
Oc1cccc(-c2nc(N3CCOCC3)c3oc4ncccc4c3n2)c1	none (no result: PMP22 txn prim, S16 viability, p53null 39C kill, mTORC1 inh, p53null 32C kill)
CCCCCOc1ccc(/C=C/C(=O)Nc2sc3c(c2C(=O)OCC)CCC3)cc1OC	none
COc1ccc(CSc2nc3ncccc3[nH]2)cc1	p53null 39C kill 11µM, p53null 32C kill 11µM

Source: PubChem (National Center for Advancing Translational Sciences (NCATS))
